# Data taken from ChEMBL document CHEMBL3988442, “University of Dundee, Small-Polar-MMV Screening Library” (2021).
# The whole screen tested about 69,000 compounds, of which about 420 (0.61%) showed an effect of 50% or more. This is one part of a sample in which strong results are shown more often than they occur.
# Target: T1, Histidine--tRNA ligase (Leishmania infantum) (UniProt A4I591)
# T1 sequence (whole entry): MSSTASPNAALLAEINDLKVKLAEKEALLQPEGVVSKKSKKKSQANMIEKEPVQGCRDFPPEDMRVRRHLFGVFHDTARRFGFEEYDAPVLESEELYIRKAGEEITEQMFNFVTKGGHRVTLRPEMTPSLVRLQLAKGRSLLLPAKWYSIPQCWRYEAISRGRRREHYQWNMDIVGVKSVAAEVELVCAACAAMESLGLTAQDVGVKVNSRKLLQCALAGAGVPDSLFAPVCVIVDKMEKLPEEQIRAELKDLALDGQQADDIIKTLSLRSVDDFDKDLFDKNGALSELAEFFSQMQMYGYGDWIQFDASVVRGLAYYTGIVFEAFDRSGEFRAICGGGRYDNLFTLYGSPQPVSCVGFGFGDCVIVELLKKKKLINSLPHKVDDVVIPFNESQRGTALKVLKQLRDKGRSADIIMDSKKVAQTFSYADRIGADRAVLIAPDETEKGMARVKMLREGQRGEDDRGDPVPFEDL
# Assay: Leishmania infantum Histidine tRNA synthetase (LdHisRS)
# Format: functional
# Design: scale not given: in the data most compounds retested in dose-response had high values
# Conditions: 30 µM
row,Compound,Percent Effect
1,CC(=O)N1CCN(C(=O)CNc2ccc3ncsc3c2)CC1,58.8%
2,CNC(=O)CN1CCO[C@H]2CN(CC3CCOCC3)C[C@H]21,32%
3,CCOc1c(Cl)cc(Cl)cc1CNCCCn1ccnc1,58.3%
4,COc1ccccc1CN1C(=O)O[C@@H]2CN(Cc3cccc(C)n3)C[C@@H]21,-1.67%
5,Cc1ccc(OCc2occc2C(=O)N2C[C@@H]3[C@@H](CN(C)C)[C@@H]3C2)cc1,15.9%
6,COc1cccn(CC(=O)N2CCCC3(CCOCC3)C2)c1=O,98.9%
7,Cc1ncnc(N2CCCN(c3nc4ccccc4s3)CC2)c1C,25.7%
8,COc1ccnc(N2C[C@@H]3CC[C@H](C2)N(CC2CCC2)C3=O)n1,19.4%
9,Cc1cc(=O)n(CC(=O)Nc2cccc(Cl)c2)nc1C,2.4%
10,COC[C@@H]1CC[C@H]2[C@H](CCN2C(=O)c2ccncc2F)O1,22.6%
11,CCn1cc(C(=O)N2C[C@H]3C[C@H](Oc4ccccc4)C[C@H]3C2)cn1,11.5%
12,Cc1nccc(-c2cccc(NCC(=O)N3CCc4sccc4C3)c2)n1,50%
13,O=C(C1CCCC1)N1C[C@@H]2CCN(c3cccnc3)C[C@@H]2C1,14.7%
14,COC[C@@]12CC[C@@H](N3CCOCC3)C[C@H]1CCN(c1cc(C)ccn1)C2,19.4%
15,Cc1cs/c(=N/C(=O)c2csc(NCC(C)C)n2)[nH]1,75.3%
16,CCCn1cc(NC(=O)c2cccnc2O)ccc1=O,17.1%
17,CS(=O)(=O)N[C@@H]1CN(C(=O)c2ccccn2)C[C@@H]2CCCO[C@@H]21,15.6%
18,Cc1cc(N2CCC(O)CC2)nc(C2CCCN2C)n1 (stereo not drawn),54.9%
19,CCN1C(=O)CO[C@@H]2CN(C(=O)C3CCOCC3)C[C@H]21,20.6%
20,COc1cc(CN2C[C@@H]3CNC(=O)[C@H](C)[C@@H]3C2)cc(OC)c1,21.1%
21,Cc1cccc2c1nc(COCC(=O)O)n2-c1ccc(N)nc1,1.67%
22,Cc1nc(C)n(CC2CCCN2Cc2nc(N)c3ccccc3n2)n1 (stereo not drawn),36.5%
23,Cn1cc(-c2c(C#N)c(N)nc3c2CCc2[nH]ccc2-3)cn1,97.4%
24,FC1(F)CCN(Cc2cccnc2)CC12CCN(c1ccccc1)C2 (stereo not drawn),57.3%
25,COc1cc(N2CC[C@@H]3O[C@@H](c4ccncn4)C[C@H]3C2)ncn1,14.5%
26,CCn1cc(-c2cc(-c3ccn(C)c3)nc(N)c2C#N)cc1C#N,10.4%
27,O=C([C@H]1C[C@H]2OCC[C@H]2N(Cc2ccco2)C1)N1CCCO1,22.2%

row,Compound,Percent Effect
1,COCCC(=O)N1CCN(CC2CC2)c2ccccc21,26.5%
2,COCC(=O)N1CC[C@H]2O[C@@H](C)C[C@H]2C1,12%
3,CN(C)CC(=O)N1CCCC1c1ccccn1 (stereo not drawn),8.63%
4,Cn1nccc1C(=O)N1C[C@@H]2CC[C@H](Oc3cccc(F)c3)[C@@H]2C1,18%
5,O=C(N[C@@H]1CN(Cc2ccoc2)C[C@@H]2CCCO[C@@H]21)C1CCC1,11.8%
6,NC(=O)N1C[C@H](NC(=O)c2cscn2)[C@@H]2OCCC[C@@H]21,13.6%
7,Cn1nc2c(cc1=O)CN(CCc1nc3ccccc3c(=O)[nH]1)CC2,53.9%
8,CC(C)c1cc(N2CC[C@H](F)C2)n2nccc2n1,22.2%
9,O=C1[C@H]2CC[C@H](CN(C3CSCCSC3)C2)N1Cc1cscn1,11.4%
10,NC(=O)C1=NN2C(=NS(=O)(=O)c3ccccc32)N1,14.8%
11,Cc1ccccc1NC(=O)N1CCN(C(=O)C2CC2)[C@@H]2CS(=O)(=O)C[C@@H]21,4.92%
12,C[C@@H]1C[C@H]2CN(C(=O)c3ccncn3)C[C@H]2O1,-2.56%
13,Cc1cccc(C(=O)N2CCN(S(C)(=O)=O)[C@@H]3CS(=O)(=O)C[C@@H]32)n1,-2.67%
14,CCCN(CCc1ccccn1)C(=O)CCc1cnn(C)c1,1.21%
15,CCc1cc(N[C@@H]2C[C@H]3CC[C@@H]2C3)n2nccc2n1,25.7%
16,Cc1c(CN2CCCCC2)c(O)n(CCO)c(=O)c1C#N,55.9%
17,Cc1cnc(N2CC[C@@H]3O[C@@H](COCc4ccccn4)CC[C@@H]32)nc1,13%
18,C[C@H]1C(=O)NC[C@H]2CN(Cc3cccc(F)c3)C[C@H]21,15.6%
19,CCn1ncnc1C1CC(=O)NCc2nc(N3CCOCC3)sc21 (stereo not drawn),25.3%
20,CCO[C@H]1CN(CC2CCOCC2)[C@@H]2CCCO[C@H]12,7.92%
21,O=C1COC2(CCN(Cc3ccoc3)CC2)CN1CCn1cccn1,21.4%
22,COc1ccc(NC(=O)Cn2nc(C)c(C)cc2=O)cc1OC,7.69%
23,c1ccc(Oc2nccc3occc23)c(CN2CCCCC2)c1,23.7%
24,O=C([C@H]1CN(Cc2ccoc2)C[C@H]2OCC[C@@H]12)N1CCCCO1,22.2%
25,c1cncc(N2CCC3(CCCN(c4ccncc4)C3)CC2)c1,15.3%
26,CCC1CN(CC(=O)NCCN2CCCC2)c2ccccc2S1 (stereo not drawn),31.5%
